TMEM16A act – mouse TMEM16A channel activation, primary screen; Q8BHY3; actives 0.3% (n = 340,000); B-score at 10 µM; HEK293 TMEM16A/YFP-H148Q/I152L, iodide quench fluorescence; stronger effect = lower value;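 active means fluorescence-ratio B-score plate-corrected deviation score at least 3 library SD below zero, with starting fluorescence score within 5 deviations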;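 further: channel opened by trigger with iodide after compound preincubation; score built on the fluorescence ratio of max minus min over baseline; more negative score means more quench and so TMEM16A activation or potentiation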
Target sequence (Q8BHY3 whole entry, looked up): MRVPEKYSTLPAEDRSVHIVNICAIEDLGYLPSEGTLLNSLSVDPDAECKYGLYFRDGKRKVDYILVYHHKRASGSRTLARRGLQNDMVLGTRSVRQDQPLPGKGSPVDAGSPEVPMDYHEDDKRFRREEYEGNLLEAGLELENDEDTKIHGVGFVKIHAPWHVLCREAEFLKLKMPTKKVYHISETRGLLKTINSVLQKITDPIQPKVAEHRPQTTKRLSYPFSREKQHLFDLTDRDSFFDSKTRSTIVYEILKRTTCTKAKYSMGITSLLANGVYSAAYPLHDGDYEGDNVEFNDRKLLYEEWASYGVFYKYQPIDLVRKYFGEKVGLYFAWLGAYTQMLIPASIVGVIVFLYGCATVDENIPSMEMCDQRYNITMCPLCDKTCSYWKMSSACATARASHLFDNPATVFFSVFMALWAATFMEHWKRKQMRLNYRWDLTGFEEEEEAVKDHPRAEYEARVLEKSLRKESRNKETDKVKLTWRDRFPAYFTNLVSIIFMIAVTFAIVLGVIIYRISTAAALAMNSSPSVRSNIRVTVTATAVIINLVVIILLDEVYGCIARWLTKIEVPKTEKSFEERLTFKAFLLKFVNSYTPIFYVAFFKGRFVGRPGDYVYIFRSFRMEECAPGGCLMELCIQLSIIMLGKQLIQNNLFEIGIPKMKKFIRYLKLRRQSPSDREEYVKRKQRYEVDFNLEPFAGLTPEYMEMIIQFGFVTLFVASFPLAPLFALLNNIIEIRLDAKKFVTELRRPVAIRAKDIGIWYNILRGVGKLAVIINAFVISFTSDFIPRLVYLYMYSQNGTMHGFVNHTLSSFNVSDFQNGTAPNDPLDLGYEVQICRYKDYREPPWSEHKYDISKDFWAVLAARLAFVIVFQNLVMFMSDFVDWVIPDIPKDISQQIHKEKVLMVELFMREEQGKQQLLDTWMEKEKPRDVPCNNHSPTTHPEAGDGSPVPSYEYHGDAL
TLR4-MyD88 BLA – inhibitors of human TLR4-MyD88 binding | O00206+Q99836 | actives 0.18% (n = 200,000) | AID 861 | HeLa CL3-4 TLR4/MyD88 BLA complementation, FRET ratio | inhibition, % at 8.4 µM; in the data active means inhibition above about 25%;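 further: 0% = vehicle and 100% = reference inhibitor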
TLR9-MyD88 block – inhibitors of human TLR9-MyD88 binding | Q9NR96+Q99836 | inhibition, % at 4.98 µM | CHO BLA complementation TLR9-MyD88, CCF4 FRET ratio | AID 504734 | actives 0.21% (n = 340,000);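 active means inhibition above the mean over all tested compounds plus 3 SD, cut at about 21% in these data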;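 further: 0% = DMSO only wells and 100% = clavulanate BLA inhibitor control wells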
GRK2 aptamer HTS – blocks RNA aptamer binding to human GRK2. P25098. bead flow cytometry, FAM-aptamer displacement from GRK2. inhibition of aptamer binding, % at 10 µM. actives 0.59% (n = 330,000). AID 488847;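 active means inhibition of aptamer binding above 40%, roughly 3 SD of noise, on plates passing a quality check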;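 further: median bead fluorescence of bound FAM aptamer so fluorescent compounds give negative values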
NOD2-RIPK2 inh – NOD2-RIPK2 protein interaction inhibition | O43353 | CHO BLA complementation NOD2-RIPK2, CCF4 ratio | inhibition, % at 4.98 µM | actives 0.38% (n = 360,000); in the data active means inhibition above about 21%;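 further: 0% = vehicle only and 100% = reference blocker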
TMEM16A inh – inhibitors of mouse TMEM16A calcium-activated chloride channel | normalized B-score (activity score, 25-100; higher = stronger inhibition) at 10 µM | HEK293 TMEM16A/YFP iodide influx fluorescence, ionomycin | actives 1.2% (n = 310,000) | AID 588511;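 active means ratio plate-corrected score three or more library SD toward inhibition, starting fluorescence score within five deviations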;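 further: score derived from kinetic fluorescence span divided by baseline fluorescence per well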
GRK2 inh confirm – confirmation of human GRK2 inhibitors displacing RNA aptamer | shares compounds with GRK2 aptamer HTS | bead-bound GRK2, FAM-aptamer displacement, flow cytometry | aptamer displacement, % at 10 µM | actives 4% (n = 2,000) | AID 504451;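 active means aptamer displacement above 40%, near three times the noise of non-fluorescent compounds, on plates passing quality checks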;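 further: negative values mostly reflect intrinsic compound fluorescence rather than true enhancement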
FAM quench CP1 – counter-screen for GRK2 aptamer inhibitors: fluorescent aptamer quenchers; Carboxyfluorescein RNA aptamer on beads, flow cytometry quenching; stronger effect = lower value; 2,000 tested, under 10 active; shares compounds with GRK2 aptamer HTS; AID 504580; fluorescence response (% of DMSO), % at 10 µM;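 active means compounds that quench the bead-bound fluorescent RNA probe, cutting fluorescence to under half of the solvent control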;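 further: counterscreen run without GRK2 so only probe quenching by compound is measured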
GRK2 CP2 – confirmation of human GRK2 inhibitors binding RNA aptamer site. 360 tested, under 10 active. AID 504782. bead-bound GRK2, FAM-aptamer displacement, flow cytometry. inhibition of aptamer binding, % at 10 µM. shares compounds with GRK2 aptamer HTS;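 active means inhibition of aptamer binding above 40%, about triple the noise seen with nonglowing compounds, on plates passing quality control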;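 further: negative values mostly come from compounds that fluoresce themselves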
FAM quench SP – aptamer fluorescence quenching in GRK2 counter-screen | fluorescence response vs DMSO, % at 10 µM | AID 588494 | shares compounds with GRK2 aptamer HTS | carboxyfluorescein RNA aptamer beads, flow cytometry quenching; stronger effect = lower value | 360 tested, under 10 active;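 active means response vs DMSO under 50%, meaning signal dropped by over half, treated as fluorescence quencher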;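 further: labelled aptamer on streptavidin beads without GRK2 as a quench counter-screen; 100% = bead fluorescence of DMSO wells and lower means quenching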
* = called active by the depositor; i = inactive; nt = not tested or not shown. Sampled rows, rich in hits. Any-hit rate of the full collection: about 2.2%.

SMILES	TMEM16A act	TLR4-MyD88 BLA	TLR9-MyD88 block	GRK2 aptamer HTS	NOD2-RIPK2 inh	TMEM16A inh	GRK2 inh confirm	FAM quench CP1	others
COc1cccc(C(=O)Nc2cccc(-c3ccc(N4CCOCC4)nn3)c2)c1OC	i	nt	3	0	0	i	0	104
CSc1ccc(CN(C)Cc2nc3ccccc3c(=O)[nH]2)cc1	i	nt	-2	0	-14	i	nt	nt
COCCN(C(=O)COC(=O)C1CCCCC1)c1c(N)n(Cc2ccccc2)c(=O)[nH]c1=O	nt	nt	-2	nt	0	nt	nt	nt
CCCCNC(=O)c1nc(C2CCNCC2)oc1-c1ccccc1	nt	nt	nt	nt	-5	nt	nt	nt
CCCCN1C(C(=O)Nc2ncccn2)=C(O)c2ccccc2S1(=O)=O	i	nt	-6	4	2	i	-1	96
CCOC(=O)[C@]12CCC=C1N(Cc1ccc(Cl)cc1Cl)C(=O)[C@H](CC(=O)N1CCC(c3ccccc3)CC1)C2	nt	nt	nt	nt	7	nt	nt	nt
CN(CC(=O)Nc1ccc(N2CCOCC2)cc1)CC(=O)Nc1ccccc1C#N	i	5	-6	0	-7	i	0	94
Cc1ccc2sc(C)[n+](CCO)c2c1	i	1	10	100*	2	i	-2	97
COc1ccc(C(=O)CCc2ccccc2)c(O)c1	i	nt	4	2	-13	i	nt	nt
COc1ccc(CN(C)C(=O)c2cccc(NC(=O)CC3SC(N4CCCCC4)=NC3=O)c2)c(OC)c1 (stereo unspecified)	i	nt	4	nt	-2	nt	nt	nt
Cc1ccc(Cc2c(-c3ccc(Cl)cc3)nc3c(C)cc(Br)cn23)cc1	nt	nt	nt	nt	3	nt	nt	nt
COc1ccc(NC(=O)c2ccccc2[N+](=O)[O-])cc1	i	6	-8	51*	3	i	nt	nt	GRK2 CP2=10;FAM quench SP=98
Cc1cnc(C(=O)N(c2ccc(N3CCOCC3)cc2)C2C(=O)Nc3ccccc3N=C2c2ccc(F)cc2)cn1 (stereo unspecified)	nt	nt	nt	nt	-12	nt	nt	nt
O=c1[nH]nc(Cc2ccc([N+](=O)[O-])cc2)c2ccccc12	i	nt	6	86*	-22	i	12	98
[O-]/C(=C(\C(=S)Nc1ccc(Cl)cc1)[n+]1ccccc1)c1ccc(OC(F)F)cc1	i	-5	0	53*	0	i	1	105
CC1CCN(C(=O)C(Cc2ccccc2)n2cccc2)CC1 (stereo unspecified)	i	9	4	56*	-1	i	3	100
O=C(C1CCCN(S(=O)(=O)c2cccc3nsnc23)C1)N1CC=C(c2ccccc2)CC1 (stereo unspecified)	i	-7	1	1	8	i	-7	102
O=C(NCc1cccs1)C1(S(=O)(=O)c2ccccc2)CC=CC1	i	nt	5	0	10	i	nt	nt	GRK2 CP2=6;FAM quench SP=97
COCCCn1c(SCC(=O)N(C)C)nnc1-c1ccccc1	i	1	2	99*	-4	i	-2	98
O=C(O)CSc1nnc(Cn2c(=O)sc3ccccc32)n1-c1cccc(Cl)c1	i	5	3	2	8	i	nt	nt
CCc1ccc(NC(=O)N(C2CCC(C)CC2)C2CCN(C(C)=O)CC2)cc1 (stereo unspecified)	i	11	4	57*	-3	i	3	93
O=C(NCc1c(Cl)cccc1Cl)c1[nH]c(C(F)(F)F)nc1-c1ccccc1	nt	nt	nt	nt	-7	nt	nt	nt
COc1cccc(C2c3[nH]c4ccccc4c3CCN2C(=O)c2ccccc2F)c1OC (stereo unspecified)	i	nt	6	50*	-1	i	2	98
CC1C=Cc2ccccc2N1C(=O)c1ccccc1 (stereo unspecified)	i	6	3	0	2	i	nt	nt
O=C(NCCc1ccc(Cl)cc1)c1ccc2[nH]c(=O)c(=O)[nH]c2c1	i	nt	1	3	-10	i	nt	nt
SMILES	TMEM16A act	TLR4-MyD88 BLA	TLR9-MyD88 block	GRK2 aptamer HTS	NOD2-RIPK2 inh	TMEM16A inh	GRK2 inh confirm	FAM quench CP1	others
CC(=O)Oc1ccc(C#C/C=C2\c3ccccc3C(=O)N2c2ccccc2)cc1	i	nt	4	9	4	nt	nt	nt
COCCCNC(=O)NC(=O)c1ccccc1	i	3	-9	76*	-15	i	nt	nt	GRK2 CP2=19;FAM quench SP=101
CC[C@H]1O[C@H](C)CC2=C1C(=O)OC(C)(C)O2	nt	nt	nt	nt	-18	nt	nt	nt
O=C(c1ccc(Cl)cc1[N+](=O)[O-])N1CCN(c2ccccn2)CC1	i	-3	-5	82*	-3	i	-5	102
O=C(c1ccc(Cl)cc1)n1c(NCc2ccccc2)n[nH]c1=S	i	-5	0	65*	-2	i	-5	104
CC(c1ccco1)N(C(=O)C12CC3CC(CC(C)(C3)C1)C2)c1ccccn1 (stereo unspecified)	i	-3	2	55*	0	i	-7	99
CCN(CC)c1ccc2cc(-c3nnc(-c4ccccc4)o3)c(=O)oc2c1	i	8	10	0	12	i	nt	nt
O=C(CN1C(=O)/C(=C/c2ccc(F)cc2)SC1=S)NC1CCS(=O)(=O)C1 (stereo unspecified)	i	nt	0	0	-14	i	nt	nt
Cc1oc(-c2ccccc2Cl)nc1CS(=O)(=O)CC(=O)NCCc1ccccc1	i	nt	3	1	3	i	nt	nt
CCc1ccc(/C([O-])=C(/C(=S)NCCN2CCOCC2)[n+]2ccccc2)cc1	i	0	-2	72*	-2	i	-5	104
O=C(NC(CC1CCCCC1)C(=O)O)c1ccccc1 (stereo unspecified)	i	nt	-1	99*	-10	nt	6	102
CC(C)CC(=O)n1sc(NC(=O)c2ccccc2)nc1=O	i	-6	5	0	-4	i	nt	nt

Screening results deposited in PubChem by several laboratories.
